Legend:
Assay in all cases: log2 ratio of Biotin-Ahx-Ub-VS probe labelling (fragment/DMSO); higher = less target engagement (more negative = stronger competition), active = hit call of the paper (q ≤ 0.05, log2 ratio ≤ -1)
Conditions in all cases: compound concentration: 200 uM; treatment time: 3 h
[1] = target: T1, USP42 (UniProt Q9H9J4)
T1 sequence (whole entry): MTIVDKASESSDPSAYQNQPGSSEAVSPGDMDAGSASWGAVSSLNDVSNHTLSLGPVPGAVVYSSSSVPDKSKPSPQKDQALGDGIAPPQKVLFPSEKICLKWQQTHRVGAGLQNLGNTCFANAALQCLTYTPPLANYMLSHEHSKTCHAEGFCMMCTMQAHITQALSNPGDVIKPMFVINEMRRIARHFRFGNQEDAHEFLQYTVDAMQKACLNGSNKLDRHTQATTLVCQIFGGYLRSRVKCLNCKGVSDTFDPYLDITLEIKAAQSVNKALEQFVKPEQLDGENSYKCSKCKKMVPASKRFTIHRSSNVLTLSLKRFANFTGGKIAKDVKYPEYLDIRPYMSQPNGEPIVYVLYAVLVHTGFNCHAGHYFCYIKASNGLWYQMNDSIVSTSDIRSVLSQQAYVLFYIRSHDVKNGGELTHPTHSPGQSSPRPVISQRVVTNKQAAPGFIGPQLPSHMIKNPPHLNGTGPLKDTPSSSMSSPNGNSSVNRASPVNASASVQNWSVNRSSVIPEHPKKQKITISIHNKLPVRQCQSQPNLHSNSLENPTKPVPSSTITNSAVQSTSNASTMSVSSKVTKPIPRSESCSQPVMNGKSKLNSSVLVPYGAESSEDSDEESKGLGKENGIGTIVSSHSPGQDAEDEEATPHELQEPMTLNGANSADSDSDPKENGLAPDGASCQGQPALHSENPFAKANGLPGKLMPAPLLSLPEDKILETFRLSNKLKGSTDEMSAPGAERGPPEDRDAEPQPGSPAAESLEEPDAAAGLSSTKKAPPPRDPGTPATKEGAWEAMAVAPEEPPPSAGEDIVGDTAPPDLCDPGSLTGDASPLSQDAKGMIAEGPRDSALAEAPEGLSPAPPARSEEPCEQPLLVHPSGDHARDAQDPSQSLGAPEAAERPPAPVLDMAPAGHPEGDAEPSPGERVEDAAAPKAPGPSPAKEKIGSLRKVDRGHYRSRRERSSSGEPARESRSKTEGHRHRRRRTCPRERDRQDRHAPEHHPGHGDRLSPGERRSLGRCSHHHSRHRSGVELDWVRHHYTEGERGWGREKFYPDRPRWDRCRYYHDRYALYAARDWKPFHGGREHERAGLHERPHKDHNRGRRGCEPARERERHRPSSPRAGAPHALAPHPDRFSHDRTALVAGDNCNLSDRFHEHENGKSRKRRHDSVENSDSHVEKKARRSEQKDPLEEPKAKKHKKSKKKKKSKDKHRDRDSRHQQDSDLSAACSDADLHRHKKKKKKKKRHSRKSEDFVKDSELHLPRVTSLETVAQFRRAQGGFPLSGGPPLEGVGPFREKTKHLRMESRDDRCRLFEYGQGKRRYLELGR
Method in brief: (§1)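 Global-median-normalised Spectronaut label-free quantities were compared by unpaired t-test, and values are average log2 ratios of fragment over vehicle. Only proteins with ≥2 unique peptides were used. HEK293T lysate (495 µg per sample) was treated in triplicate with fragment at 200 µM or vehicle for 3 h and then with Biotin-Ahx-Ub-VS at 0.5 µM final for 1 h. Labelled DUBs were then NeutrAvidin-enriched, digested with LysC and trypsin, and run by diaPASEF LC-MS/MS.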

[2] = target: USP46 (UniProt P62068)
Chain of USP46 (P62068 whole entry): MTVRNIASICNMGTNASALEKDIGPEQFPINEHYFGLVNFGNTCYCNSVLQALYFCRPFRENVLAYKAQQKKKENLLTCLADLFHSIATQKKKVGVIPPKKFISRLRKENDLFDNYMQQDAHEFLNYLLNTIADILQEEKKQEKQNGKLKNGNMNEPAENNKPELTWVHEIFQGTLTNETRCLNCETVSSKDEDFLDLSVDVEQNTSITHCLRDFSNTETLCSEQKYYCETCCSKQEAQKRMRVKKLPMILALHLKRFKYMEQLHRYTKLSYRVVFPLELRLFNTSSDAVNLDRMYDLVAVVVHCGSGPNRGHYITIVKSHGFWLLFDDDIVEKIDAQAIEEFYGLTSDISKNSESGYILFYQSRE
Method in brief: as §1

[3] = target: T2, USP47 (UniProt Q96K76)
T2 sequence (whole entry): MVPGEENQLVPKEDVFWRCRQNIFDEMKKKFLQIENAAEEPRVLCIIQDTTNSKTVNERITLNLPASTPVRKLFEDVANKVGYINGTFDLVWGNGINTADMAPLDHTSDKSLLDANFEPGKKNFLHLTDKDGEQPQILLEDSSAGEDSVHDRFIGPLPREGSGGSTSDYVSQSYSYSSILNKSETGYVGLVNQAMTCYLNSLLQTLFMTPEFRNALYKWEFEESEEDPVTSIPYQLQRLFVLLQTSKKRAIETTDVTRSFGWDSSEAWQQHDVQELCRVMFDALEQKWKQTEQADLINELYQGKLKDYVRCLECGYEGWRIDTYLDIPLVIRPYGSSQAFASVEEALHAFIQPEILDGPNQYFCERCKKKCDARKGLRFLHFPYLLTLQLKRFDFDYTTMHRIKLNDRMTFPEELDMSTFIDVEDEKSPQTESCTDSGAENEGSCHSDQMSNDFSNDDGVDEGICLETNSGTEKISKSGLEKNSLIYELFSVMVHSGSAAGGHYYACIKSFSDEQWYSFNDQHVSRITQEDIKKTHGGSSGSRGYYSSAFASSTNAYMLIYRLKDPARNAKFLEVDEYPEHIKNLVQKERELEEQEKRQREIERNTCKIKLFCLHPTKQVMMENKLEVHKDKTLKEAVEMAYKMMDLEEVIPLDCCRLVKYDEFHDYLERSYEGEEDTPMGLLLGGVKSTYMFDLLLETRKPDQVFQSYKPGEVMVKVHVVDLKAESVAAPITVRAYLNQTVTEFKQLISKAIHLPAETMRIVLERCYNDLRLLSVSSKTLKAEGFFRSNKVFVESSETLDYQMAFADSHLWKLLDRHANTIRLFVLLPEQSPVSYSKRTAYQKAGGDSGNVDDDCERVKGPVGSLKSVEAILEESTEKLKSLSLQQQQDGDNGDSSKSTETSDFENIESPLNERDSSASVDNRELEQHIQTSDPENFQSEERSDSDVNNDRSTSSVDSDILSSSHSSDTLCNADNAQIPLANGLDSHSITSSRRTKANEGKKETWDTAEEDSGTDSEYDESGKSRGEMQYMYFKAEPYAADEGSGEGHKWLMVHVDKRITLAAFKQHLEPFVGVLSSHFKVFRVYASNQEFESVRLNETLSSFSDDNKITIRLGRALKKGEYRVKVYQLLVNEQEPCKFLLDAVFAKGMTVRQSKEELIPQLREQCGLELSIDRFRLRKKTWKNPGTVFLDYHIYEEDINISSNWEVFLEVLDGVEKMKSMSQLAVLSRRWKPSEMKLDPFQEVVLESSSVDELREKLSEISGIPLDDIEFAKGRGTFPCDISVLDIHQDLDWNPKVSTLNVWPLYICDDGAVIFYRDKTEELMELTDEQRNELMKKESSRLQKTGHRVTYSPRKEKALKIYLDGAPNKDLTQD
Method in brief: as §1

[4] = target: T3, USP48 (UniProt Q86UV5)
T3 sequence (whole entry): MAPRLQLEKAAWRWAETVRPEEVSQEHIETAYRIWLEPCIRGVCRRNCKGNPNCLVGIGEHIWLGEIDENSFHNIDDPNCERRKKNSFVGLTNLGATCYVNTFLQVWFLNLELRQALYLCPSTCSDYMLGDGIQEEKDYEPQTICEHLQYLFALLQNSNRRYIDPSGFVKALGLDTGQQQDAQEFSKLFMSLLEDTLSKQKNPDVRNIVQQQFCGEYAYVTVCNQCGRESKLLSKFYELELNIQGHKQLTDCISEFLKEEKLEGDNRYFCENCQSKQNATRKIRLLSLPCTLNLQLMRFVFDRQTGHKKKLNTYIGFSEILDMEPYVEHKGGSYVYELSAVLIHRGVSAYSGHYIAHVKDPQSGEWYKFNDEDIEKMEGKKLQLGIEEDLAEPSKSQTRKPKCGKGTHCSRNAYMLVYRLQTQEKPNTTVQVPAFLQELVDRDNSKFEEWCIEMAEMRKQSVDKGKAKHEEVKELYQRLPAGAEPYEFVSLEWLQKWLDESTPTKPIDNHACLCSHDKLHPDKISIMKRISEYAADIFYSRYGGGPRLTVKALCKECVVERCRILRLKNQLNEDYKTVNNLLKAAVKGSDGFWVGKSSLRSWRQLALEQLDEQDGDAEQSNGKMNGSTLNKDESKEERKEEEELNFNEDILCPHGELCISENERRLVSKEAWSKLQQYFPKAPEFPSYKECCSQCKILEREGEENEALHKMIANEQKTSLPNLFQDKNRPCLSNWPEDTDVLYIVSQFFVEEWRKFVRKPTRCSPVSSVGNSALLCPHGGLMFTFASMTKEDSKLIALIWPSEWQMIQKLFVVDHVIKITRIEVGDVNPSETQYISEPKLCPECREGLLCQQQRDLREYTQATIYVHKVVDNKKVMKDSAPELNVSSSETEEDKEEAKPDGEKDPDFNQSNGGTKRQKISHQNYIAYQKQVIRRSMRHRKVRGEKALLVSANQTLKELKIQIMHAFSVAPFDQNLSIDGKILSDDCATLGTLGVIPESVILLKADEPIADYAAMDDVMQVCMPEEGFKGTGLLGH
Method in brief: as §1

[5] = target: T4, USP5 (UniProt P45974)
T4 sequence (whole entry): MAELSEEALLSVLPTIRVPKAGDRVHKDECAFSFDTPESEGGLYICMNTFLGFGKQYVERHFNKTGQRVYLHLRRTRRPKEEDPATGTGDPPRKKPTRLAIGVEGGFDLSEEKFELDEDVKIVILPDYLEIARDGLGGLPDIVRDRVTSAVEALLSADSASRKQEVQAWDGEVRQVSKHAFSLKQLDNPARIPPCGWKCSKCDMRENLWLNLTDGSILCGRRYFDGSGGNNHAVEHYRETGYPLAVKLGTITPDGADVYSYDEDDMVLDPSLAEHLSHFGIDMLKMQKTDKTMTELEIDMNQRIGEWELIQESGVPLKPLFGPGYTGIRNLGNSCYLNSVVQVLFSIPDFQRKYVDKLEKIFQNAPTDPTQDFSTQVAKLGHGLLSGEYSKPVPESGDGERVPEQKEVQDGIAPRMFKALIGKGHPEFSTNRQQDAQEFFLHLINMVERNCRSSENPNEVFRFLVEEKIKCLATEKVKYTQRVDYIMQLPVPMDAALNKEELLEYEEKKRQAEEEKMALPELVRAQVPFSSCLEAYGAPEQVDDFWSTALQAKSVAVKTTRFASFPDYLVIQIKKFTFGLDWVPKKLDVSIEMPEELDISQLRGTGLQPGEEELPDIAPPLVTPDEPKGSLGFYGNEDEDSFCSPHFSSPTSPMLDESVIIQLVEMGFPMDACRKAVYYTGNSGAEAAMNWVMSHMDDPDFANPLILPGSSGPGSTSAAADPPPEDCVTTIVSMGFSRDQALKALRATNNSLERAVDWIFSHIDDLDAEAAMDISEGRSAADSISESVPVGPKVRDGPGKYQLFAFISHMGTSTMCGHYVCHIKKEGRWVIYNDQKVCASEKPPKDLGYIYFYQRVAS
Method in brief: as §1

[6] = target: USP54 (UniProt Q70EL1)
Chain of USP54 (Q70EL1 whole entry): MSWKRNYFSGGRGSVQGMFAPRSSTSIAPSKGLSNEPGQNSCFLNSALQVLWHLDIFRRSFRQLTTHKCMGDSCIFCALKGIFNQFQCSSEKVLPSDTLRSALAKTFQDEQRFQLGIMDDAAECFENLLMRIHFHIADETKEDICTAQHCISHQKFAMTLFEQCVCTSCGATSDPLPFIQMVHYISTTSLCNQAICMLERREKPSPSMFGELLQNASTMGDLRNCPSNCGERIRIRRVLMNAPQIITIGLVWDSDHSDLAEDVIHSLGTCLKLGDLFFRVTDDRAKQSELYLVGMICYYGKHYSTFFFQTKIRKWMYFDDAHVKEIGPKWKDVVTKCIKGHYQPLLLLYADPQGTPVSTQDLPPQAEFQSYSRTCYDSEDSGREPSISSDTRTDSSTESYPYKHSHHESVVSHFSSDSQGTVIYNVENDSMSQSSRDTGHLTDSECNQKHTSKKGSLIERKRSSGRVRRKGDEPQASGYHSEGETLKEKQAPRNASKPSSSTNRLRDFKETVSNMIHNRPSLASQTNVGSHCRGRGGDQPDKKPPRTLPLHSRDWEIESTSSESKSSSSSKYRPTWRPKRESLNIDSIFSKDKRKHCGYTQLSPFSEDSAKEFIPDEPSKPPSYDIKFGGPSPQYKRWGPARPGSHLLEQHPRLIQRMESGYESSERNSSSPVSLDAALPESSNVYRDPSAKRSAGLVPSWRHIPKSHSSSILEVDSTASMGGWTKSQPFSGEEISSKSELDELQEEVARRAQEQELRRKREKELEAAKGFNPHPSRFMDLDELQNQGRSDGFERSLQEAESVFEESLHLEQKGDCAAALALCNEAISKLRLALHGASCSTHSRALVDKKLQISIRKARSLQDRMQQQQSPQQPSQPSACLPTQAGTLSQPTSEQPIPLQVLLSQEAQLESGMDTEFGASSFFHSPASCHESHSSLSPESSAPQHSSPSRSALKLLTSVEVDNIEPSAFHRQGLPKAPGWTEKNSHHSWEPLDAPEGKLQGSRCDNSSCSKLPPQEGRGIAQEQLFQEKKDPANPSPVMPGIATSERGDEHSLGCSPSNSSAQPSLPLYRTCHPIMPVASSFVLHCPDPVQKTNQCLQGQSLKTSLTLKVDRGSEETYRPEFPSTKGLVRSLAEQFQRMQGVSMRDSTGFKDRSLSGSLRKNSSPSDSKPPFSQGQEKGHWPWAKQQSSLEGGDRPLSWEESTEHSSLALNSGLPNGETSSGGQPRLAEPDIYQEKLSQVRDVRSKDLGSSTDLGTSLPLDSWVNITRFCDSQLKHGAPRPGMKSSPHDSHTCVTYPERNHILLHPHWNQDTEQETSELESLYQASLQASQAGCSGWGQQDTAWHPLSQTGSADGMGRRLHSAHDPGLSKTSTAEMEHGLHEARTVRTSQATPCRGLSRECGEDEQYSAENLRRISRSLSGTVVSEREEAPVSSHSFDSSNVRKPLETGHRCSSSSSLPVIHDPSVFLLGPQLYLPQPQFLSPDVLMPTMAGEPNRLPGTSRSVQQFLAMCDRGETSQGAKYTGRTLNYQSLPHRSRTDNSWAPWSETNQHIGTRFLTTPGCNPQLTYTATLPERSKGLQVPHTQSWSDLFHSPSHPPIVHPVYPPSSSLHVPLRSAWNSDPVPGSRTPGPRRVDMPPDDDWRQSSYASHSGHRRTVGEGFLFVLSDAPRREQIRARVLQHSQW
Method in brief: as §1

[7] = target: USP7 (UniProt Q93009)
Method in brief: as §1

[8] = target: T5, USP8 (UniProt P40818)
T5 sequence (whole entry): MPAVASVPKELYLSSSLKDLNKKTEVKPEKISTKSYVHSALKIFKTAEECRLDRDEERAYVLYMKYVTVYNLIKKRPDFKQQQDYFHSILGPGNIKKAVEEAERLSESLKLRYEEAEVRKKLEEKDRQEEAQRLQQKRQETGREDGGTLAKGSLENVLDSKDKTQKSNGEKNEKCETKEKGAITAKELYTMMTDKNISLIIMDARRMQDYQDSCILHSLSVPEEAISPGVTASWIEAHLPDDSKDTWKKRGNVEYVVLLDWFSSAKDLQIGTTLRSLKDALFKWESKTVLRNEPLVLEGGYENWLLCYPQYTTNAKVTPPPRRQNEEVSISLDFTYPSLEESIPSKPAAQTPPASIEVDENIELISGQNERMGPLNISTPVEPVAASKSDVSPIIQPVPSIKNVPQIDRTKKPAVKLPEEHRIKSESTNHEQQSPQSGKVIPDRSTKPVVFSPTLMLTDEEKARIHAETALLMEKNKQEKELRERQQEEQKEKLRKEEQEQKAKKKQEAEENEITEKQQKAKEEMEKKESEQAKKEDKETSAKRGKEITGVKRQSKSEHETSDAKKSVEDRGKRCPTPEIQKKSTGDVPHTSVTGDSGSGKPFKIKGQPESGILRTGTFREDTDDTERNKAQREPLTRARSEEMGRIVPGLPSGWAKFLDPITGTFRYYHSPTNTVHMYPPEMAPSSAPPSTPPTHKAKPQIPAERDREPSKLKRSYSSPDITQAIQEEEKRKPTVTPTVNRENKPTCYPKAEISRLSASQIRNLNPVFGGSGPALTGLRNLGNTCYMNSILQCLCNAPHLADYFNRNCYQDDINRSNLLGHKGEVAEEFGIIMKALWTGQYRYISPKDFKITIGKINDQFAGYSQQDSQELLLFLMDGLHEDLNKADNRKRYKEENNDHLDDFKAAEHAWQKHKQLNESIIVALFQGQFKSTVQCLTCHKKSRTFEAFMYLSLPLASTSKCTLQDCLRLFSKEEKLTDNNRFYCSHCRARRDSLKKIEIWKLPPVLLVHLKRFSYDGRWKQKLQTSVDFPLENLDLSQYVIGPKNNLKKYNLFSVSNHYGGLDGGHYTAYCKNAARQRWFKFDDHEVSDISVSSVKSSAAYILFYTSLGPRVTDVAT
Method in brief: as §1

[9] = target: USP9X (UniProt Q93008)
Chain of USP9X (Q93008 whole entry): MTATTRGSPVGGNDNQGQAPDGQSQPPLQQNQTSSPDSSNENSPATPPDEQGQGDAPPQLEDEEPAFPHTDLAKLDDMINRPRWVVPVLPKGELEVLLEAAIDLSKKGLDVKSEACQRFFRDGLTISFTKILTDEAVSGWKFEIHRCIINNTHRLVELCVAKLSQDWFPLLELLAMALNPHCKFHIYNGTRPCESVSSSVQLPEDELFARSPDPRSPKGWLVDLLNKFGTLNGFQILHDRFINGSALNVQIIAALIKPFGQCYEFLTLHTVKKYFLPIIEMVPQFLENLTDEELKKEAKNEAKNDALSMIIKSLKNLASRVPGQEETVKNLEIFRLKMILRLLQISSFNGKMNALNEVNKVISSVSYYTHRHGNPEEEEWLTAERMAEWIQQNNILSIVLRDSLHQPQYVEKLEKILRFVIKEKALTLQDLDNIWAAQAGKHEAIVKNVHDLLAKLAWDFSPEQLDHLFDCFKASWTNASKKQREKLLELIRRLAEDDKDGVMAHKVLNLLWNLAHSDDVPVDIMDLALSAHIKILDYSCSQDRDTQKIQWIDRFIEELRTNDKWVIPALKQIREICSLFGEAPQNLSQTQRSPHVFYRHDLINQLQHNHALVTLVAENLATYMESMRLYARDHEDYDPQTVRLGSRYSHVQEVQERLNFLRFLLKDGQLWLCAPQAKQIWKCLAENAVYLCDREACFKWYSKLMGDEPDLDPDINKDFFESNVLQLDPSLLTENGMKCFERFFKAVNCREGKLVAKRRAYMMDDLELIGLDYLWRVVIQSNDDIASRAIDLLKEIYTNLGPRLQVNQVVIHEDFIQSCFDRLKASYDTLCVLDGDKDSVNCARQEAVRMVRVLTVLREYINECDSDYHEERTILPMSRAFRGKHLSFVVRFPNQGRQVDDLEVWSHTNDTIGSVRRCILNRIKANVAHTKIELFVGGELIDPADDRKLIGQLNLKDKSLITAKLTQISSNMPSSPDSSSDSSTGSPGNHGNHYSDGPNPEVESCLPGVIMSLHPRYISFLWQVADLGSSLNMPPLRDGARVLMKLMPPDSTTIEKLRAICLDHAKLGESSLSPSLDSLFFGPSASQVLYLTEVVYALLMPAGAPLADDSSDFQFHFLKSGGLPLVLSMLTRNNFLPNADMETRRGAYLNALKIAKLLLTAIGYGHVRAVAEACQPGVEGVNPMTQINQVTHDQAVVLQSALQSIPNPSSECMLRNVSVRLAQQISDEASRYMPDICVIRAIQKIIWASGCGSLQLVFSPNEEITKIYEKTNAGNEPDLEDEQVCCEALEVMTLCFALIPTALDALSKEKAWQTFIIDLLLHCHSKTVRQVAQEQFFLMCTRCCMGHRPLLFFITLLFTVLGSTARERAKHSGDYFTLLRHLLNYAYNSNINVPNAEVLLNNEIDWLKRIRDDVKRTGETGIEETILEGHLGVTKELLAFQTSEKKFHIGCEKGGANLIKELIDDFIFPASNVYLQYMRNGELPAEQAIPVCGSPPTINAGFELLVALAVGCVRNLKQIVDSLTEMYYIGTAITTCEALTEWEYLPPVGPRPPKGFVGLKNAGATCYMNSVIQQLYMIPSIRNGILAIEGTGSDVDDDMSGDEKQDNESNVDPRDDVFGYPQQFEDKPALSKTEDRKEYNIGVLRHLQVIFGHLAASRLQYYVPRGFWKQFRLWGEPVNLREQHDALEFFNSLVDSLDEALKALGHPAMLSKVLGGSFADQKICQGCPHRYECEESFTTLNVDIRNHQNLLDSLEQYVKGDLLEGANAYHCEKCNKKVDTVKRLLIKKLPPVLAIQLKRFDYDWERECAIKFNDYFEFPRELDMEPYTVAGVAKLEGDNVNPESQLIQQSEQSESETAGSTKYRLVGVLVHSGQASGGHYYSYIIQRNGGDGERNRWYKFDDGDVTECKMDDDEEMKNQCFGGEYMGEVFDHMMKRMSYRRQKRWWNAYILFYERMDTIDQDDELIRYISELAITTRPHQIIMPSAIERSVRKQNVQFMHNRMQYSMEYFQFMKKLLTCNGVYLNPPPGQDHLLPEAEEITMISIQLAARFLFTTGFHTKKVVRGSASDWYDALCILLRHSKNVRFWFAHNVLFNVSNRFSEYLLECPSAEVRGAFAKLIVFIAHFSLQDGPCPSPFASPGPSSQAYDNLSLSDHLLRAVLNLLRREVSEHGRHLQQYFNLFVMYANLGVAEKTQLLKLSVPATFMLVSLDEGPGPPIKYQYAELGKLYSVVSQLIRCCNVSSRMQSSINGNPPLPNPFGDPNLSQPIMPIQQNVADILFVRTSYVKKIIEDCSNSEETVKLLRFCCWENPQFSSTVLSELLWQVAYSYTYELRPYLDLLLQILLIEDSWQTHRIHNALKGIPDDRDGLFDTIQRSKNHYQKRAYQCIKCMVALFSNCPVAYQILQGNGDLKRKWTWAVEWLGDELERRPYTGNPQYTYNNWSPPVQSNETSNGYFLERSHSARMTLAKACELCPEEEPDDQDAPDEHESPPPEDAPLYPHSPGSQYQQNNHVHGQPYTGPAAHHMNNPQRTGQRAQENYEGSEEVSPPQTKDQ
Method in brief: as §1

[10] = target: UniProt O00487
Chain of UniProt O00487 (O00487 whole entry): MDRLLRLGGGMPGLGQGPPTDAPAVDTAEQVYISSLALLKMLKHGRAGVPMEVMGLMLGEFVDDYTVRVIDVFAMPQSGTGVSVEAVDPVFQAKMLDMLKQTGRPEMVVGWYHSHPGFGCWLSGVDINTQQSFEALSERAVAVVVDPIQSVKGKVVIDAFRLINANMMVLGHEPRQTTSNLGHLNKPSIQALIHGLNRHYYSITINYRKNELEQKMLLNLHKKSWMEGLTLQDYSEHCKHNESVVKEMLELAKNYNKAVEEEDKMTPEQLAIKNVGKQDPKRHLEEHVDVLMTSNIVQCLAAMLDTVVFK
Method in brief: as §1

Measured: log2 ratio of Biotin-Ahx-Ub-VS probe labelling

CC(=O)Nc1ccc(NC(=O)CCl)cc1
inactive: [1] 0.329 | [2] -0.0429 | [3] -0.31 | [4] -0.256 | [5] -0.0185 | [6] 0.408 | [7] -0.267 | [8] -0.236 | [9] -0.118 | [10] -0.167

Reference: the supplement of paper PMC11732987, “Enantioselective OTUD7B fragment discovery through chemoproteomics screening and high-throughput optimisation” (Communications Chemistry, 2025)
